Results on 7 compounds are retold here after PubChem BioAssay.

In assay [1] the test system is TRPC4 beta (transient receptor potential cation channel C4), mouse. As to the kind of experiment: activators of mouse TRPC4 channel, confirmation, cell-based, Fluo4 calcium, HEK293 TRPC4beta/mu-opioid, duplicates, 10 µM (AID 2426;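 active = fluorescence ratio normalized to control raised more than 50% in primary screen plus both repeat runs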). The settings on record: Fluo4 calcium fluorescence, at 10 µM; stronger effect = higher value.
Assay [2] deals with transient receptor potential cation channel C4 beta (TRPC4), mouse. Description: activators of mouse TRPC4 channel, confirmation, cell-based, second round, Fluo4, HEK293 TRPC4beta/mu-opioid, 1 µM (AID 2461;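 active = primary screen active and over 50% activation in each of two duplicate runs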). The settings on record: Fluo4 calcium fluorescence, at 1 µM; stronger effect = higher value.
Assay [3] deals with TRPC4 (transient receptor potential cation channel C4 beta), mouse. Description: positive allosteric modulators of mouse TRPC4, confirmation, cell-based, second round, Fluo-4, HEK293 TRPC4beta/mu-opioid, 1 µM (AID 2554;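 active = primary screen hit whose fluorescence ratio, in both repeats, exceeds the weak agonist control mean by 3 SD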). Particulars: DAMGO EC20, Fluo-4 calcium flux, at 1 µM; stronger effect = higher value. A general note: Calcium flux is commonly read through the fluorescence of an indicator in the cells.

Assay [4] deals with TRPC4 beta (transient receptor potential cation channel C4), mouse. Description: positive allosteric modulators of mouse TRPC4, confirmation, cell-based, Fluo-4, HEK293 TRPC4beta/mu-opioid (AID 2555;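 active = primary screen hit whose calcium fluorescence ratio, in both repeats, exceeds the weak agonist control mean by 3 SD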). Particulars: DAMGO EC20, Fluo-4 calcium flux, at 10 µM; stronger effect = higher value.
The target of assay [5] is Short transient receptor potential channel 4 (Mus musculus) (UniProt Q9QUQ5). As to the kind of experiment: inhibitors of mouse TRPC4 channel, confirmation, cell-based, Fluo4, HEK293 TRPC4beta/mu-opioid (AID 2636;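 active = calcium signal cut by more than 3 SD below the full-agonist control yet still positive, in both repeats and the earlier primary screen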). The settings on record: DAMGO, Fluo4 calcium flux, at 10 µM; stronger effect = higher value.
For assay [6] the target is unchanged. Description: inhibitors of mouse TRPC4 channel, confirmation, cell-based, second round, Fluo4, HEK293 TRPC4beta/mu-opioid, 1 µM (AID 2637;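 active = calcium signal ratio cut to more than 3 SD under the fully stimulated control mean yet still positive, in both repeats and the primary screen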;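 for inhibition: percent of integrated ratio relative to wells lacking test compound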). The settings on record: Fluo4 calcium flux, DAMGO, at 1 µM; stronger effect = higher value.
Assay [7] shares this target. Description: mouse TRPC4 channel activators, dose response, cell-based, HEK293 TRPC4/mu-opioid, Fluo-4 calcium (AID 434937;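 active = primary screen activator hit with a dose response curve and TRPC4 channel activation at any tested dose; inactive = no activation, no dose response, or not a primary hit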).
The target is the same in assay [8]. Description: TRPC4 positive allosteric modulators, dose response, cell-based, HEK293 TRPC4/mu-opioid, Fluo-4 calcium, EC20 DAMGO (AID 434941;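 active = earlier screen potentiator hit that boosts the TRPC4 ion channel at some dose, with a dose response; inactive = no potentiation, no dose response, or not a prior hit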;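 note: calcium entry triggered by an EC20 dose of DAMGO at the co-expressed mu-opioid receptor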).
Assay [9] deals with Short transient receptor potential channel 6 (Mus musculus) (UniProt Q61143). Description: inhibition of mouse TRPC6 channel, confirmation, selectivity assay for TRPC4 inhibitor project, cell-based, HEK293, membrane potential dye, duplicate (AID 434948;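 active = active in primary screen and both duplicates, each dropping signal beyond three positive-control SD with fluorescence still positive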). Particulars: HEK293 TRPC6, membrane potential dye fluorescence, at 10 µM, stimulated with maximal-effect acetylcholine; stronger effect = higher value.

Assay [10] has the same target. Description: activation of mouse TRPC6 channel, confirmation, selectivity assay for TRPC4 activator project, cell-based, HEK293, membrane potential dye, duplicate (AID 434950;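 active = membrane potential signal rise above negative control mean plus 3 SD in both duplicates, also active in the earlier TRPC4 screen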). Particulars: HEK293 TRPC6, membrane potential fluorescence, at 10 µM; stronger effect = higher value.
For assay [11] the target is unchanged. Description: TRPC6 potentiation by TRPC4 potentiator hits, confirmation, selectivity assay for TRPC4 potentiator project, HEK293 cells, membrane potential dye, duplicate (AID 434952;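 active = compound raising the membrane signal above positive-control mean plus 3 SD in both repeats, and a primary screen hit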). Particulars: HEK293 TRPC6, membrane potential dye fluorescence, at 10 µM, maximal acetylcholine added after compound; stronger effect = higher value.
The target in assay [12] is Short transient receptor potential channel 4 (Mus musculus) (UniProt Q9QUQ5). Description: calcium flux activators in TRPC4/5HT1a cells, counter-screen for TRPC4 activator project, cell-based, second counter screen, HEK293 TRPC4/5HT1a, Fluo-4 (AID 434977;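 active = calcium signal rise above buffer-control mean plus 5 SD in both duplicates, and also a hit in the primary screen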;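 for activation: plate controls were assay buffer for no effect and maximal serotonin response for full effect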). Particulars: Fluo-4 calcium flux, at 10 µM; stronger effect = higher value.
Assay [13] can be described thus: calcium flux inhibitors in TRPC4/5HT1a cells, confirmation, counter-screen for TRPC4 inhibitor project, cell-based, second counter screen, HEK293 TRPC4/5HT1a, Fluo-4 (AID 434978;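 active = primary screen active whose calcium signal fell more than 3 SD beyond the full-serotonin control mean in both duplicate plates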;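 for outcome: serotonin given first at submaximal then at maximal dose after compound preincubation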). The settings on record: Fluo-4 calcium flux, at 10 µM, serotonin added to trigger calcium flux; stronger effect = higher value.
Assay [14] concerns TRPC4 (mouse), co-expressed with 5HT1a in HEK293. As to the kind of experiment: calcium flux potentiators in TRPC4/5HT1a cells, confirmation, counter-screen for TRPC4 potentiator project, cell-based, second counter screen, HEK293 TRPC4/5HT1a, Fluo-4 (AID 434979). The settings on record: Fluo-4 calcium flux, at 10 µM, serotonin added at its EC20 dose; stronger effect = higher value.
Assay [15] can be described thus: calcium flux activation in mu-opioid HEK293 cells, confirmation, counter-screen for TRPC4 activator project, cell-based, HEK293 mu-opioid receptor line (AID 449723;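 active = hit in primary screen, with calcium signal over 5 SD above buffer well mean in both duplicates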;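 note: counter screen cells carry the mu-opioid receptor alone and lack TRPC4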). The settings on record: Fluo-4 calcium fluorescence, at 10 µM; stronger effect = higher value.
Assay [16] can be described thus: calcium flux enhancement in mu-opioid HEK293 cells, confirmation, counter-screen for TRPC4 allosteric potentiator project, cell-based, HEK293 mu-opioid receptor line (AID 449724;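 active = calcium signal rise more than 3 SD above the low-dose agonist control mean, in both duplicate plates and the primary screen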;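 note: HEK293 cells carrying mu-opioid receptor only with no TRPC4 channel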). The settings on record: Fluo-4 calcium flux, at 10 µM, compound added before EC20 DAMGO stimulus; stronger effect = higher value.
A short description of assay [17]: thallium flux activation in parental CHO cells, counter-screen for KCNQ1 potentiator project (AID 493006;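 active = duplicate-averaged activation above buffer control mean plus 5 SD of those controls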;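 for activation: fluorescence ratio of max minus min over baseline after K+ and Tl+ depolarization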). Particulars: parental CHO-K1 cells, FluxOR thallium flux, at 10 µM; stronger effect = higher value. (In general: The purpose of a counterscreen is to sort out artefacts and off-target activity.)
The target in assay [18] is Potassium voltage-gated channel subfamily KQT member 1 (Homo sapiens) (UniProt P51787). Description: KCNQ1 potassium channel potentiators, confirmation, FluxOR thallium flux, CHO cells, duplicates (AID 493007;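 active = potentiation averaged over duplicate wells exceeding buffer-only control mean by more than 3 SD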;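 for outcome: cells depolarized by a potassium plus thallium sulfate stimulus after compound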;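 for potentiation: 0% = buffer-only wells and 100% = R-L3 activator control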). Particulars: KCNQ1 cell line, FluxOR thallium flux fluorescence, at 10 µM; stronger effect = higher value, % of reference activator effect, buffer zero.
The target of assay [19] is Potassium voltage-gated channel subfamily KQT member 2 (Rattus norvegicus) (UniProt O88943). Description: rat KCNQ2 channel potentiation, selectivity assay for KCNQ1 potentiator project, KCNQ2-CHO-K1 cells (AID 493009;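 active = mean duplicate potentiation above the buffer control mean plus 5 SD of buffer wells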;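 note: assay conditions were tuned for KCNQ1 rather than KCNQ2 modulators; signal is max minus min fluorescence divided by baseline after thallium stimulus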). Particulars: FluxOR thallium flux fluorescence, at 10 µM; stronger effect = higher value, scaled: buffer 0, activator control 100.
Assay [20] deals with Short transient receptor potential channel 4 (Mus musculus) (UniProt Q9QUQ5). Description: mouse TRPC4 channel inhibitors, dose response, cell-based, HEK293 TRPC4/mu-opioid, Fluo-4 calcium (AID 434942;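 active = primary screen inhibitor hit that blocks the TRPC4 channel at some tested dose, yielding a dose curve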).

For some of these results: Measured potencies and affinities stand elsewhere. Active and inactive are the calls of the source.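 Rule for the calls, unless noted: active = signal rise over 3 SD above mean of control wells given weak agonist, in both repeats and first screen; inactive = the rest.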

Short transient receptor potential channel 6 (Mus musculus), sequence (Q61143 whole entry, looked up): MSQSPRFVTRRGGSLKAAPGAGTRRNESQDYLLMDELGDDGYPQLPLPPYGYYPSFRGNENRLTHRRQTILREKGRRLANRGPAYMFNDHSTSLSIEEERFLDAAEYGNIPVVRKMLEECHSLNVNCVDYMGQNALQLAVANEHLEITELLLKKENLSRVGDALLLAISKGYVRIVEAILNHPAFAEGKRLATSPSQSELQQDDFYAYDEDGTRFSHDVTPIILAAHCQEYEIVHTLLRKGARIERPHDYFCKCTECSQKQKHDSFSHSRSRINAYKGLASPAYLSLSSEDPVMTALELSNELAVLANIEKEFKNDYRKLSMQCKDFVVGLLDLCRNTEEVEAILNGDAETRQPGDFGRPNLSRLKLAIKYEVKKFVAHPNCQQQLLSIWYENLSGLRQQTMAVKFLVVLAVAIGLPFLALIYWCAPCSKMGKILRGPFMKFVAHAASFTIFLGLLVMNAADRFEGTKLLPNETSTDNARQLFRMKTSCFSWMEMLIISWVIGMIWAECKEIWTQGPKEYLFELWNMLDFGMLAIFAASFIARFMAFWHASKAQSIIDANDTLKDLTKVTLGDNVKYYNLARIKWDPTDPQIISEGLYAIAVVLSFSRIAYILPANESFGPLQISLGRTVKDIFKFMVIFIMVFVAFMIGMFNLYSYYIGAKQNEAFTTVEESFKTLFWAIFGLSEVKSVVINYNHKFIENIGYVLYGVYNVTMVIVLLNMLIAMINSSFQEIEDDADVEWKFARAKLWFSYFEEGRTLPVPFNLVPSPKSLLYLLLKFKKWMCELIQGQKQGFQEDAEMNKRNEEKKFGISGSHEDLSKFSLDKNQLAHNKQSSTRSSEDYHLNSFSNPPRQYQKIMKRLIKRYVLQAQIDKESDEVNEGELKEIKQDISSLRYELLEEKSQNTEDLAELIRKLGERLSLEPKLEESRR
Potassium voltage-gated channel subfamily KQT member 2 (Rattus norvegicus), sequence (O88943 whole entry, looked up): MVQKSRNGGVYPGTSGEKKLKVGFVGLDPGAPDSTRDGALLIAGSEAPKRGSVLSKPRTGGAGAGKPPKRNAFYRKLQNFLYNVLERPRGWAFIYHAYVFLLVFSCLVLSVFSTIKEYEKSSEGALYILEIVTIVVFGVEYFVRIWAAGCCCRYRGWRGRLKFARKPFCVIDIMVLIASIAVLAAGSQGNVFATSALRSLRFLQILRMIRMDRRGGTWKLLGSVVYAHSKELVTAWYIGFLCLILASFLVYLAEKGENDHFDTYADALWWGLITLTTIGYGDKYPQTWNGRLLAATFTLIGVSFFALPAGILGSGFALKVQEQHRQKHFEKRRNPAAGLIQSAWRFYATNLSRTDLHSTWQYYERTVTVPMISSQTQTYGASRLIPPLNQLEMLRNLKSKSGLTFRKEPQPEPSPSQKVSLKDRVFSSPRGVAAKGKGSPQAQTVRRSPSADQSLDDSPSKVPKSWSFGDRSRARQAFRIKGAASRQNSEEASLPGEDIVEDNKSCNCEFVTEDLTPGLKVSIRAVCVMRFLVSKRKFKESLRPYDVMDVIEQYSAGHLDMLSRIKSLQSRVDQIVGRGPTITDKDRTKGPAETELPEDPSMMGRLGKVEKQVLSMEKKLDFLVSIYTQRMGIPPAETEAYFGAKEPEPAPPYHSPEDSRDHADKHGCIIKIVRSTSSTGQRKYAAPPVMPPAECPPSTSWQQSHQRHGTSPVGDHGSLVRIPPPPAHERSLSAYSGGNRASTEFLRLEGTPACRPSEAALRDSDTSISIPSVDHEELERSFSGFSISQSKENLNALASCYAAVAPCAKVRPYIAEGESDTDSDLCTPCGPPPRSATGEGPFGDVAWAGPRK
Potassium voltage-gated channel subfamily KQT member 1 (Homo sapiens), sequence (P51787 whole entry, looked up): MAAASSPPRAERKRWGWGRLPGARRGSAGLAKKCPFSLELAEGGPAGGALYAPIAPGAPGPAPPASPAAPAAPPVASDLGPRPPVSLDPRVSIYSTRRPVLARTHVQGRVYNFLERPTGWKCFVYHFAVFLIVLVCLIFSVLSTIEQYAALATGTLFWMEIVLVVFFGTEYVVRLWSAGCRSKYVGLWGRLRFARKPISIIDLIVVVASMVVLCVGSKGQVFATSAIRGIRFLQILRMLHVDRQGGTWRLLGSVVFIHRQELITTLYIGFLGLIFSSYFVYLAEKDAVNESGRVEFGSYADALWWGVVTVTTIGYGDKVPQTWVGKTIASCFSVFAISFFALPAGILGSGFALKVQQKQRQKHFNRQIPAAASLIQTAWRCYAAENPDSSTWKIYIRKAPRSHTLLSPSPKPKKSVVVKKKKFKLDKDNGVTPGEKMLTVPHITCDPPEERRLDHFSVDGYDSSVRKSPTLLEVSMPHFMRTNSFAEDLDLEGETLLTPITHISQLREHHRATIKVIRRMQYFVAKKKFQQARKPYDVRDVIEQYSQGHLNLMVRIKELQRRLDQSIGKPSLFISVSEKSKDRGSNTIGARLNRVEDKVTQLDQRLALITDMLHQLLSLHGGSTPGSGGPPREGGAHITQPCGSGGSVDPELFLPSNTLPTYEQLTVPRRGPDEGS
Short transient receptor potential channel 4 (Mus musculus), sequence (Q9QUQ5 whole entry, looked up): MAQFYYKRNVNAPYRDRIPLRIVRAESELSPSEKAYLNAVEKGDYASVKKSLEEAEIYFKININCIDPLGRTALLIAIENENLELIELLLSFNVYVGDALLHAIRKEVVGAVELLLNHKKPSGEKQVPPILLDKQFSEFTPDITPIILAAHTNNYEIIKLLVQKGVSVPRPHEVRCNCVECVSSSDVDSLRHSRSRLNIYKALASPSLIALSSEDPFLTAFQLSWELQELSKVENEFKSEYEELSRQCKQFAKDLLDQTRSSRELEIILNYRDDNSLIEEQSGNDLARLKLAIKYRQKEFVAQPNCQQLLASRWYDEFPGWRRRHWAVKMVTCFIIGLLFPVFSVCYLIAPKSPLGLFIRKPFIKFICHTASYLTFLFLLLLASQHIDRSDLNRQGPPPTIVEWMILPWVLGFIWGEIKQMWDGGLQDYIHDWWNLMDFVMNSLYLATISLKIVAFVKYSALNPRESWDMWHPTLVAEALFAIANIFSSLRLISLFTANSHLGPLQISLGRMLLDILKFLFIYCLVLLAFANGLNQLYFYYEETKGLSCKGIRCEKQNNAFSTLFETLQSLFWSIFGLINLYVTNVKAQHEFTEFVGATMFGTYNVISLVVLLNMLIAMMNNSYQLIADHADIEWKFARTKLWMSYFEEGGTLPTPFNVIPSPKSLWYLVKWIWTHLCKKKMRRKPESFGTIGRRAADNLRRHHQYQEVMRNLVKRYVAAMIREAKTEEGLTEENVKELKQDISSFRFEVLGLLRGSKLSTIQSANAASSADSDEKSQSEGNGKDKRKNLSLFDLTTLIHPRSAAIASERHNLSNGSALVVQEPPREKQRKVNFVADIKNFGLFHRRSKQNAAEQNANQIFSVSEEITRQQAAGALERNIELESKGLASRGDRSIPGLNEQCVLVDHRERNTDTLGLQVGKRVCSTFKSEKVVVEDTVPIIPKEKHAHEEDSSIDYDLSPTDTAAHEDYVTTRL

`C=CCSc1nc2c(c(=O)[nH]c(=O)n2C)n1C/C=C(/C)Cl`: the result in assay [1], in assay [2], in [3], in [4], in assay [7] and in assay [8] was inactive. Besides, the result in assay [9], in assay [10], in assay [11], in [12], in assay [14] and in assay [15] was inactive. Besides, the result in assay [16], in assay [17], in assay [18] and in assay [19] was inactive. Further, the inhibition (usually the change of the read-out against control, counted positive when it falls) was 85% (active) in assay [5], 57% (active) in assay [6] and 32.5% (active) in [13].

In the case of `Cc1ccc(/C=C/C(=O)c2ccc(O)cc2)cc1`, the result in assay [1], in [2], in assay [3], in [4], in [7] and in assay [8] was inactive. Also, the call in assay [9], in assay [10], in [11], in assay [12], in [14] and in [15] was inactive. Also, the outcome in [16], in assay [17], in assay [18] and in [19] was inactive. The inhibition in assay [5] was 76% (active); in [6], 38% (active); in assay [13], 15.8% (active).

Regarding `Cc1ccc(OCC(=O)NNC(=S)NC(=O)c2ccc(Br)o2)c(C)c1`, the result in assay [1], in [2], in assay [3], in [4], in assay [6] and in assay [7] was inactive. Also, the outcome in assay [8], in [9], in assay [10], in [11], in assay [14] and in assay [15] was inactive. The result in assay [16] was inactive. Further, the inhibition in assay [5] is 65% (active); in assay [13] it was 21.6% (active). Besides, the activation was 18.1% (active) in [12] and 198% (active) in assay [17]. The potentiation in assay [18] was 106% (active); in [19], 328% (active).

Take `CCCC1(c2ccccc2)NC(=O)N(CC(=O)c2[nH]c(C)c(C(=O)OCC)c2C)C1=O` (configuration not stated): the outcome in assay [1], in assay [2], in [3], in assay [5], in assay [6] and in [7] was inactive. For the same compound, the outcome in assay [20], in assay [9], in assay [10], in assay [11], in assay [12] and in [13] was inactive. Besides, the outcome in assay [15] and in [16] was inactive. The potentiation in [4] was 18% (active); in assay [14] it was 35.6% (active).

For the compound `S=c1[nH]nc(-c2cc3c(s2)-c2ccccc2CC3)o1`, the outcome in assay [1], in [2], in assay [3], in assay [4], in [6] and in assay [7] was inactive. Also, the outcome in [8], in [9], in [10], in [11], in assay [12] and in assay [14] was inactive. Also, the outcome in assay [15] and in assay [16] was inactive. In addition, the figures for the inhibition in [5] and in assay [13] were 97% (active) and 32.1% (active), respectively. Besides, in assay [17], the activation is 810% (active). Moreover, the potentiation in assay [18] was 241% (active); in assay [19] it was 809% (active).

On to `CCCCN(CC)CCNC(=O)c1cc2c(=O)n(C)c3ccccc3c2s1`, for which the result in assay [1], in assay [2], in assay [5], in assay [6], in assay [7] and in assay [20] was inactive. In addition, the outcome in assay [9], in assay [10], in assay [11], in [12], in assay [13] and in [15] was inactive. Besides, in assay [16], the outcome was inactive. Also, the potentiation in assay [3] is 31% (active); in [4], 9% (active); in assay [14] it was 8.16% (active).

As for `CC1=NN(c2ccccc2)C(=O)/C1=C/c1c(O)n(-c2ccc(F)c(Cl)c2)[nH]c1=O`, the result in [1], in [2], in assay [3], in [4], in assay [6] and in [7] was inactive. For the same compound, the result in [8], in assay [9], in assay [10], in assay [11], in assay [12] and in assay [14] was inactive. The outcome in assay [15], in assay [16], in [17], in [18] and in assay [19] was inactive. Also, the inhibition is 97% (active) in assay [5] and 17.1% (active) in assay [13].
